IL-1B inflam inh – inflammasome signaling inhibition, IL-1 beta readout; THP-1 LPS/ATP IL-1B secretion, AlphaLISA, 16 h; stronger effect = lower value; activity change, % at 57.5 µM; 360,000 compounds, 4.7% hits; AID 743279; in the data active = activity change below about -50%; inconclusive = mostly about -30% to -49%
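THP-1 cells pretreated 1 hr with compounds (up to 57.5 uM final), then stimulated with LPS (250 ng/mL final) plus ATP (1.25 mM final); secreted IL-1B measured by AlphaLISA after 16 hr, decreased signal indicating inhibition.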
DT40 TDP1 no CPT – qHTS for Inhibitors of human tyrosyl-DNA phosphodiesterase 1 (TDP1): qHTS in cells in absence of CPT; DT40 Tdp1-/- hTDP1 cells, no CPT, ATP luminescence, 48 h; Potency, µM (doses to about 46.2 µM), without a hit: top-dose activity change, negative = growth inhibition, actives largely listed as inhibitors; 420,000 compounds, 15% hits; note: potency is the fitted concentration of half-maximal effect; nearly all actives have a fitted effect of over 55% in size
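DT40 Tdp1-/-;hTDP1 cells, no CPT (DMSO vehicle only), 400 cells/well; compounds pin-transferred; ≥48 hr, 37 °C; CellTiter-Glo 30 min RT dark, luminescence read.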
ALOX12 inh – inhibitors of human 12S-lipoxygenase ALOX12. P18054. purified 12hLO, xylenol orange hydroperoxide absorbance. Potency, µM (titrated, usually from 108 µM), without a hit: at the top dose activity change, negative = inhibition, usual class: inhibitors. 580,000 compounds, 1.1% hits; note: potency is the fitted concentration of half-maximal effect
Target sequence (P18054 whole entry, looked up): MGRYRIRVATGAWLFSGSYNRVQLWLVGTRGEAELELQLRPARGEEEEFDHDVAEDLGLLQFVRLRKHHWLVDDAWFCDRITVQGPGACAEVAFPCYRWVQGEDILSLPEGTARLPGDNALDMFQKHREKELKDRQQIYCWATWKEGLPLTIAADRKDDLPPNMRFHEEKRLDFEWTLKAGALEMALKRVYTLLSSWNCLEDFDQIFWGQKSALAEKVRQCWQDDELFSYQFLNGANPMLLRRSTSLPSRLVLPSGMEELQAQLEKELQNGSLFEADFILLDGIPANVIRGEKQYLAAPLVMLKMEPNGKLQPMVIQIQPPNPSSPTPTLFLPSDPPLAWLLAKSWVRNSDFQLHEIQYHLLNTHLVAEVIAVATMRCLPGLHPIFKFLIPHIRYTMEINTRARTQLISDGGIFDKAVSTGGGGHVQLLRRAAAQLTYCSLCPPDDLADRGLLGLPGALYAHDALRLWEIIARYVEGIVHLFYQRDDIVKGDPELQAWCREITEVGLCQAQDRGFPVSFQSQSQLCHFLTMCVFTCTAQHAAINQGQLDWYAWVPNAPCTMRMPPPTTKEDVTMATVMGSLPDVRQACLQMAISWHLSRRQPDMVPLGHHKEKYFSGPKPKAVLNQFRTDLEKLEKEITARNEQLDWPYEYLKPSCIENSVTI
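Purified human 12hLO at 150 nM in 25 mM Hepes, 0.01% Triton X-100, pH 7.0, preincubated 15 min at room temperature with compound. Reaction started with 40 uM arachidonic acid, 30 min at room temperature. Hydroperoxide measured by Fe-xylenol orange, 573/405 nm absorbance ratio.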
HT1080-NT tox – kills 2HG-producing HT-1080-NT fibrosarcoma cells; 360,000 compounds, 1.6% hits; Potency, µM (highest dose often 46.1 µM), inactives show at the top dose activity, negative = less viability, hits mostly cytotoxic; AID 686970; HT-1080-NT fibrosarcoma viability, CellTiter-Glo ATP luminescence, 48 h;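 note: NT is the 2HG producing partner of a matched IDH1 knockdown line; potency is the fitted concentration of half-maximal effect; 0% = DMSO-treated cells and -100% = media-only wells without cells; nearly all actives have a fitted effect of over 55% in size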
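Fibrosarcoma NT cells, 750 per well in 5% FBS RPMI, were exposed to compound for 48 hours. Viability: CellTiter-Glo luminescence.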
HT1080 IDH1KD tx – HT-1080 IDH1 knockdown cell toxicity (counter line). HT-1080 IDH1 knockdown viability, ATP luminescence, 48 h. Potency, µM (series often up to 46.1 µM), without a hit: top-dose activity, negative = toxicity, hits mostly cytotoxic. 360,000 compounds, 2% hits;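 note: potency is the fitted concentration of half-maximal effect; 0% = DMSO wells and -100% = cell-free medium wells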
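After a 2 h attachment period, IDH1KD HT-1080 cells took pin-transferred compound for 48 h at 37 °C; ATP-based luminescence after 10 min room-temperature reagent incubation reported viability.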
TDP1 cell CPT – DT40-hTDP1 cell growth loss with CPT; chicken DT40 Tdp1-/-;hTDP1 cells + 20 nM CPT, ATP luminescence, 48 h; Potency, µM (series often up to 46.2 µM), inactives show at the top dose activity change, negative = growth inhibition, actives largely listed as inhibitors; 420,000 compounds, 12% hits; AID 686979; note: potency is the fitted concentration of half-maximal effect; nearly all actives have a fitted effect of over 55% in size
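Chicken DT40 Tdp1-/- cells complemented with human TDP1, 400 cells/well, exposed to compounds plus 20 nM camptothecin for at least 48 h at 37 C; viability read as ATP content by CellTiter-Glo luminescence.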
Active calls of the source: *; ? = inconclusive; nt = not tested or not shown; [ ] = another dose, or the depositor's remark. Many of the other results were omitted from the sample, so hits are more common in it than they were. Unless noted, calls come from the whole dose curve; as a rule, active = well fitted curve in the direction sought with a large enough effect; inconclusive = small, poorly fitted or top-dose-only effect, or another doubt; inactive = no such curve, though single readings can be large; an effect the other way counts as inactive or inconclusive. Unless noted, % is set by controls: 0 for no effect and ±100 for the full control effect.

SMILES | IL-1B inflam inh | DT40 TDP1 no CPT | ALOX12 inh | HT1080-NT tox | HT1080 IDH1KD tx | TDP1 cell CPT
COc1ccc2c(c1)O[C@@H](c1cccc(C(F)(F)F)c1)[C@H](OC(=O)Nc1ccc(OC(F)F)cc1)C2=O | -21 | 21µM* | nt | 0% | -5% | ?
Cc1oc(-c2ccc(C(=O)NCc3cccnc3)cc2)nc1CSc1ccccc1 | nt | nt | 8% | nt | nt | nt
CC1=NN(c2ccccc2)C(=O)C1/C=C1\NC(=S)NC1=O (stereo not given) | 18 | 0% | ? | 5% | 15% | 1%
CCOC(=O)c1c(S(=O)(=O)N2CCCC(C(=O)NCc3ccccc3Cl)C2)c(C)n(C)c1C (stereo not given) | nt | -22% | ? | nt | nt | -28%
Cc1[nH]nc(N)c1-c1ccccc1 | ? | -9% | 13% | -6% | -2% | -5%
COc1cc(N)c(Cl)cc1C(=O)CCC1CCN(CCNS(C)(=O)=O)CC1 | nt | -14% | -13% | nt | nt | -15%
O[C@@H]1C[C@@H](c2nc(-c3ccccc3)no2)N(Cc2cccc(OC(F)(F)F)c2)C1 | nt | nt | 64%[176 µM] | nt | nt | nt
Cc1cc(Cl)ccc1OCC(=O)N1CCOc2ccc(CN3C[C@@H](C)O[C@@H](C)C3)cc2C1 | nt | ? | 13% | nt | nt | -3%[9.04 µM]
Cc1nnc(N2CCC(C(=O)N3CCCCCC3)CC2)c2nn(-c3ccc(Cl)cc3)c(C)c12 | -26 | ? | 4% | -14% | 0% | 18µM*
CN(C)S(=O)(=O)c1ccc(C(=O)OCC(=O)Nc2ccccc2C(F)(F)F)cc1 | nt | nt | 3% | nt | nt | nt
O=C(NOC[C@H](O)CO)c1ccc(F)c(F)c1Nc1ccc(I)cc1F | nt | -27% | -20%[57.4 µM] | nt | nt | -8%
COc1cccc(C(=O)C(C)C(=O)c2cccc(OC)c2)c1 | nt | nt | -15% | nt | nt | nt
Cc1[nH]n(C(N)=S)c(=O)c1N=Nc1cc(-c2ccc(Br)cc2)[nH]n1 | 6 | 2.9µM* | ? | 6% | -15% | 3.3µM*
COc1cc(C2C(C(=O)Nc3ccccc3)=C(C)Nc3nnnn32)cc(OC)c1OC (stereo not given) | nt | 12µM* | -13% | nt | nt | 5%
CN1CCN/C1=C(/C(Cl)=C(Cl)Cl)[N+](=O)[O-] | -19 | 23µM* | -13% | -2% | -3% | 12µM*
O=C(CSc1n[nH]c(-c2ccccc2Cl)n1)N1CCN(c2ccccc2F)CC1 | nt | ? | -14% | nt | nt | -22%
COc1ccccc1N1CCN(c2ccc([N+](=O)[O-])cc2Cl)CC1 | 0 | 12µM* | -3% | ? | ? | 15µM*
C[C@@H]1CN(C(=O)Cc2c(F)ccc(Cl)c2F)CC[C@]1(C)O | nt | nt | 42% | nt | nt | nt
CCc1ccc(OCC(=O)Nc2ccc(-c3nc4ncccc4o3)cc2)cc1 | nt | -10% | ? | nt | nt | -16%
Nc1ccc2nc(-c3ccccc3)cnc2c1 | -4 | -23% | 13% | 6% | -1% | 0%
CCNC(=O)N1CCC(Cc2ccc(C(=O)NCCc3c[nH]c4ccccc34)cc2)CC1 | nt | nt | 7% | nt | nt | nt
COc1cc(OC)c(N(C)S(=O)(=O)c2cccc(C(=O)OCC(=O)c3c[nH]c4ccccc34)c2)cc1Cl | 13 | 23µM* | -7% | -20% | ? | ?
CCOC(=O)c1ccc(N2CCN(C(C)=O)CC2)c(NC(=O)c2ccc(OC)cc2)c1 | nt | nt | -17% | nt | nt | nt
O=C(CN1CCN(C(=O)c2cc(-c3ccc(F)cc3)n[nH]2)CC1)N1CCCC1 | nt | nt | -12% | nt | nt | nt
O=C(CCCCCNc1nc(=S)[nH]c2ccccc12)NCc1ccccc1Cl | nt | nt | -10% | nt | nt | nt
SMILES | IL-1B inflam inh | DT40 TDP1 no CPT | ALOX12 inh | HT1080-NT tox | HT1080 IDH1KD tx | TDP1 cell CPT
Cc1cccc(NC(=O)COC(=O)C(NC(=O)c2cccc(S(=O)(=O)N3CCOCC3)c2)C(C)C)c1 (stereo not given) | 16 | -5% | -26% | 0% | 6% | -12%
COc1ccc(-n2nnnc2SCC(=O)Nc2ccc3c(c2)OCCO3)c(OC)c1 | 7 | 23µM* | 3% | -9% | -14% | 13µM*
CC(=O)Nc1nc2ccccc2n1CCOc1ccccc1 | 24 | ? | -2% | -20% | -28% | ?
Cc1ccc(C)c(S(=O)(=O)N2CCN(C(=O)c3cc(S(=O)(=O)NCc4ccccc4)ccc3C)CC2)c1 | ? | ? | 474% | -1% | -20% | 23µM*
CCOc1ccccc1CN1CCC2(CCN([S+](=O)([O-])c3cccs3)CC2)Oc2ccccc21 | nt | nt | -12% | nt | nt | nt
COc1ccc(/C(C)=N/OC/C(O)=C(\C#N)c2nc3ccccc3[nH]2)cc1OC | 24 | 16µM* | 15% | ? | 1% | ?
O=C(/C=C/c1ccc(Cl)cc1)c1cccnc1 | ? | 8.2µM* | ? | -20% | ? | 5.8µM*
O=c1[nH]c(N2CCCCC2)nc2nccc(-c3ccsc3)c12 | nt | nt | -26% | nt | nt | nt
O=C(c1ccc(F)cc1)N1C[C@@H]2OCC(=O)N(Cc3ccccn3)[C@@H]2C1 | nt | nt | 4%[176 µM] | nt | nt | nt
C[C@H]1CN=C2N(CCNC(=O)CCC3CCCCC3)[C@H](Cc3ccc(O)cc3)CN21 | -11 | ? | -22% | -3% | -2% | ?
COc1ccccc1C(=O)NC1CCN(C(=S)NCCc2ccccc2)CC1 | -77* | -28% | -8% | -2% | 3% | -4%
Cc1cc(SCC(=O)OC/C(O)=C(\C#N)c2nc3ccccc3[nH]2)c(C)cc1Br | -100* | ? | 0% | ? | ? | ?
NC(=O)c1ccccc1N/C=C/C(=O)c1ccc(F)cc1 | -6 | 15µM* | 0%[57.4 µM] | -28% | -24% | ?
CC1=NN(c2ccccc2)C(=O)C1C=Nc1ccccc1O (stereo not given) | 167 | 18µM* | 2% | ? | ? | ?
CCN(CC)c1ccc(CNc2nc3ccccc3n2C)cc1 | -20 | -8% | -10% | -1% | -12% | -27%
CC(C)Cn1nc(NC(=O)c2cccc(Cl)c2)c2cc3ccccc3nc21 | nt | 8.2µM* | ? | nt | nt | 15µM*
CC(Cn1cccn1)NC(=O)c1cc(Cl)c2c(c1)OCCO2 (stereo not given) | nt | nt | 44% | nt | nt | nt
CCCCCCCCS(=O)c1sc2nc(C)cc(C)c2c1N (stereo not given) | 4 | ? | ? | -4% | -16% | ?
COC(=O)[C@]12CCCCC=C1N(Cc1cccc3ccccc13)C(=O)[C@H](CC(=O)NCc1ccc(C)o1)C2 | 0 | 21µM* | -39% | -28% | ? | ?

Screening results: PubChem BioAssay, National Center for Advancing Translational Sciences (NCATS)
